KB-3-1 tox – KB-3-1 parental cell cytotoxicity; KB-3-1 viability, CellTiter-Glo ATP luminescence, 72 h; Potency, µM (top dose mostly 46.1 µM), hits mostly cytotoxic; 400,000 compounds, 1.4% hits; AID 1347075; also: nearly all actives have a fitted effect of over 60% in size
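Viability of parental KB-3-1 cells, measured by CellTiter-Glo luminescence, followed a 72 h incubation at 37 °C with pinned compounds in phenol-red-free DMEM containing 10% FBS.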
MCF10A rereplic – DNA re-replication induction in MCF 10a cells; MCF 10A DNA re-replication, Hoechst nuclear intensity, 48 h; Potency, µM (series often up to 46.1 µM), actives largely listed as activators; 350,000 compounds, 2.9% hits; also: nearly all actives have a fitted effect of over 50% in size
SW480 rerep – inducers of DNA re-replication in SW480 colon cancer cells | AID 624297 | SW480 DNA re-replication, Hoechst DNA content imaging, 48 h | Potency, µM (titrated, usually from 46.1 µM), usual class: activators | 340,000 compounds, 1.8% hits; also: nearly all actives have a fitted effect of over 55% in size
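First, 250 cells per well were seeded. Next, compound or vehicle (23 nL) was pinned in, plates sat 48 hr at 37 C. Finally Hoechst was added for 40 min before fluorescence scanning.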
KB-V1 MDR tox – KB-V1 MDR subline cytotoxicity | KB-V1 MDR cells viability, CellTiter-Glo, 72 h | Potency, µM (top dose mostly 46.1 µM), usual class: cytotoxic | 400,000 compounds, 3.4% hits; also: nearly all actives have a fitted effect of over 60% in size
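qHTS viability screen in drug-selected KB-V1 MDR cells: 72 h compound treatment at 37 degrees C, ATP luminescence end point.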
ELG1 repair inh – ELG1-dependent DNA repair inhibition | 330,000 compounds, 2.3% hits | HEK293T ELG1-luciferase reporter, luminescence, 16 h; DNA damage induced by 5-fluorouridine | AID 504467 | Potency, µM (titrated, usually from 46.1 µM), usual class: inhibitors; also: nearly all actives have a fitted effect of over 55% in size
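In this reporter screen, reduction of luminescence relative to DMSO vehicle indicated activity. Compounds and 5-fluorouridine were added together to 2,000 cells per well, incubated for 16 hr at 37 °C, then developed with ONE-Glo.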
Hits are given with their value; . = inactive; ? = inconclusive; / = no result given; [ ] = another dose, or the depositor's remark. Most compounds without a hit are left out; they make up all but 8.2% or so of the library. Calls follow the shape of the dose curve; as a rule, active = well fitted curve in the direction sought with a large enough effect; inconclusive = small, poorly fitted or top-dose-only effect, or another doubt; inactive = no such curve, though single readings can be large; an effect the other way counts as inactive or inconclusive.

SMILES | KB-3-1 tox | MCF10A rereplic | SW480 rerep | KB-V1 MDR tox | ELG1 repair inh
COC(=O)c1ccc(C(=O)OC)c(NC(=O)N2CC3CCCN3c3ccccc32)c1 (centres undefined) | . | / | / | . | /
C/C(=N/NC(=O)NC12CC3CC(CC(C3)C1)C2)c1ccccc1 | . | . | . | . | .
COc1cc(CCN2C(=O)c3cccc4cccc(c34)C2=O)c(S(=O)(=O)NCCCO)cc1OC | . | . | . | . | 5.8µM
CC(=O)N1CCC(N(CCCOC(C)C)S(=O)(=O)c2ccc([N+](=O)[O-])cc2)CC1 | . | . | . | . | .
CCc1nn2c(=O)cc(COc3ccc(/C=C(\C#N)C(=O)Nc4ccc(F)cc4)cc3OC)nc2s1 | . | / | / | ? | /
COc1ccc(-n2nnnc2-c2ccccc2)cc1 | 6.5µM | . | . | 9.2µM | ?
O=[N+]([O-])c1ccc(SNc2ccccc2)c([N+](=O)[O-])c1 | . | . | . | 23µM | /
CCOc1ccc(CCNC(=O)CN2C(=O)COc3ccc(S(=O)(=O)N4CCCCCC4)cc32)cc1 | . | / | / | 9.2µM | /
COc1ccc(CC(=O)N2CCc3cc(OC)c(OC)cc3C2COc2ccc(F)cc2)cc1 (centres undefined) | . | / | / | 7.3µM | /
CC(=O)c1cc(NC(=O)c2ccc([N+](=O)[O-])cc2)c(=O)oc1C | . | 16.4µM | . | . | .
O=C(Cn1cc(C(F)(F)F)ccc1=O)N/N=C/c1ccc(F)cc1 | . | . | . | . | .
CC(C)C(=O)N1CCN(c2ccc([N+](=O)[O-])cc2Cl)CC1 | . | . | . | 20.6µM | .
COc1cccc(-c2cc(NC=O)c3ncc(-c4ccc(F)c(Cl)c4)n3c2)c1 | . | / | / | ? | /
CCCCN(CC)S(=O)(=O)N1CCC(C(=O)NCc2ccc(F)cc2)CC1 | . | . | . | 16µM | .
Brc1ccc(-c2cn3c(n2)CCc2ccc4cccnc4c2-3)cc1 | . | 23µM | ? | 16µM | ?
COc1cccc(-c2cnc3c(NC=O)cc(-c4ccccc4Oc4ccccc4)cn23)c1 | ? | / | / | 20.6µM | /
Cc1cc(C)n(-c2nc3ccccc3nc2N2CCOCC2)n1 | . | . | . | . | .
COc1cc(OC)c(C=NNC(=S)NC23CC4CC(CC(C4)C2)C3)c(OC)c1 | . | ? | ? | 5.2µM | /
CC(C)CCN1CCN(Cc2coc3ccccc3c2=O)CC1CCO (centres undefined) | . | . | . | . | .
c1cc[n+](CCCC[n+]2ccccc2)cc1 | . | ? | . | . | .
Cc1ccc(C(=O)OCC(=O)NNC(=O)c2cccs2)c(O)c1 | . | . | 18µM | . | .
O=C(CCCSc1ccccc1)Nc1nc(-c2ccco2)c(-c2ccco2)s1 | . | 15µM | . | ? | ?
Cc1c2cnn(CC(=O)Nc3cccc(C(F)(F)F)c3)c(=O)c2c(C)n1Cc1ccccc1Cl | . | / | / | . | /
Cn1cnnc1SCC(=O)NNC(=O)COc1ccc(Cl)cc1 | . | 0.58µM | . | ? | .
Cc1ccccc1Cn1c(O)c(N=NC(=S)Nc2ccccc2F)c2ccccc21 | ? | . | . | ? | 5.8µM
SMILES | KB-3-1 tox | MCF10A rereplic | SW480 rerep | KB-V1 MDR tox | ELG1 repair inh
COc1ccc(Cn2nnc3c(=O)[nH]c(C4CCCN(C(=O)c5ccc(C)cc5)C4)nc32)cc1 (centres undefined) | . | / | / | . | /
CC(C)C[C@H]1CN([C@@H](Cc2ccccc2)CN2CCC[C@H]2CN2C(=O)C(=O)NC[C@@H]2Cc2ccc(O)cc2)C(=O)C(=O)N1CC1CCCCC1 | ? | / | / | . | /
O=C(CCS(=O)(=O)c1cccs1)Nc1ccc(C(=O)NCc2cccs2)cc1 | . | . | . | ? | 16µM
COc1ccc(CNCC(O)(c2ccccc2)c2ccccc2)cc1OC | . | . | . | . | 23.1µM
O=C(CNC(=O)c1cccc(F)c1)N/N=C/c1cc(Br)ccc1OCc1ccccc1 | . | ? | . | . | ?
CC(C)(C)Cc1nc2ccccc2n1CCc1ccccc1 | ? | ? | . | 18µM | .
Fc1ccc2nc(Nc3nc4c(F)cc(F)cc4s3)sc2c1 | ? | 14.6µM | . | ? | ?
O=c1c(-c2nc3ccccc3s2)cccn1Cc1ccc(Cl)c(Cl)c1 | . | ? | 1.16µM | . | .
COc1cc(C)ccc1OCCOCCOc1ccccc1[N+](=O)[O-] | . | . | . | . | .
CC[n+]1c(/C=C2\C=C(C)CC(C)C2)sc2ccccc21 (centres undefined) | . | 23µM | . | . | .
Cc1oc(-c2cccs2)nc1CN1CCN(CCC(C)C)C(CCO)C1 (centres undefined) | . | 23.1µM | ? | . | .
CCOc1ccc2nc(N/C(N)=N/C(=S)Nc3cccc(OC)c3)nc(C)c2c1 | . | . | ? | . | ?
Cc1ccc(CNC(=O)c2ccc3c(c2)NC(=O)C(CS(=O)(=O)Cc2cccc(C)c2)N3)cc1 (centres undefined) | . | / | / | . | /
CCn1nc(NC(=O)c2cccnc2)c2cc3cccc(C)c3nc21 | . | 7.1µM | ? | . | .
CC1(C)Cc2c(sc(NC(=O)COc3ccc(Cl)cc3Cl)c2C(N)=O)C(C)(C)N1 | . | 23.1µM | ? | . | ?
O=C(COC(=O)Cc1ccc(S(=O)(=O)N2CCOCC2)s1)Nc1ccc(F)cc1F | . | . | . | . | .
N#Cc1ccc(/C=C\c2nccc3c2[nH]c2ccccc23)cc1 | . | ? | 2.1µM | . | ?
Cc1ccc(C2CC(=O)n3nc(-c4ccc(Cl)cc4)nc3S2)cc1 (centres undefined) | . | / | / | . | /
O=C(NCc1ccccc1)c1ccc2c(=O)[nH]c3c(C(=O)NCC4CCCO4)sc(=S)n3c2c1 (centres undefined) | ? | . | . | . | .
CC[C@]12c3[nH]c4cc(-c5ccco5)ccc4c3CCN1C(=O)[C@@H](CC(=O)NCCc1ccccn1)C[C@@H]2C(=O)N1CCN(C(=O)C2CC2)CC1 | . | . | ? | . | .
Nc1nc(Br)c2ccccc2c1-c1ccccc1 | . | 22µM | ? | . | ?
Cc1sc(NC(=O)C2CCCCC2)c(C#N)c1-c1ccccc1 | . | . | . | . | ?
O=C(Cn1cnc2c(nnn2-c2ccccc2)c1=O)N1CCCc2ccccc21 | . | . | . | . | ?
O=C(CSc1nncn1-c1ccccc1)Nc1cc(Cl)cc(Cl)c1 | . | . | . | . | .
CCCC(c1c(C)n(C)n(-c2ccccc2)c1=O)c1c(C)n(C)n(-c2ccccc2)c1=O | 21µM | . | . | ? | .
CCc1noc(C)c1C(=O)N(CC)CC(=O)NCc1ccc(Cl)cc1 | . | . | . | . | .
COc1ccc(N=C2NC(=O)/C(=C\c3ccco3)S2)cc1 | . | ? | . | . | .
CCOC(=O)[C@]12CCCC=C1N(Cc1ccc3c(c1)OCO3)C(=O)[C@H](CC(=O)N1CCC(c3ccccc3)CC1)C2 | ? | / | / | 23.1µM | /
CSc1nc(C)cc(OCC(=O)N/N=C/c2ccccc2O)n1 | 5.8µM | 5.17µM | ? | . | ?
